Measurements published in PubChem BioAssay (NCATS).
Inconclusive results are not listed. Unmarked numbers belong to inactive results. The source made the active and inactive calls. Calls follow the shape of the dose curve; as a rule, active = well fitted inhibition curve with a large enough effect; inconclusive = small, poorly fitted or top-dose-only effect; inactive = no such curve, though single readings can be large or run the other way.

target: Cytochrome P450 3A7 (Homo sapiens) (UniProt P24462); assay: Cytochrome P450 family 3 subfamily A member 7 (CYP3A7) small molecule antagonists: luciferase biochemical qHTS assay (AID 1963596); conditions: P450-Glo CYP3A7 enzyme luminescence, 1 h; series mostly up to 57.4 µM; activity change, negative = inhibition: at the top concentration; also: nearly all actives have a fitted effect of over 40% in size
Sequence (P24462 whole entry, looked up): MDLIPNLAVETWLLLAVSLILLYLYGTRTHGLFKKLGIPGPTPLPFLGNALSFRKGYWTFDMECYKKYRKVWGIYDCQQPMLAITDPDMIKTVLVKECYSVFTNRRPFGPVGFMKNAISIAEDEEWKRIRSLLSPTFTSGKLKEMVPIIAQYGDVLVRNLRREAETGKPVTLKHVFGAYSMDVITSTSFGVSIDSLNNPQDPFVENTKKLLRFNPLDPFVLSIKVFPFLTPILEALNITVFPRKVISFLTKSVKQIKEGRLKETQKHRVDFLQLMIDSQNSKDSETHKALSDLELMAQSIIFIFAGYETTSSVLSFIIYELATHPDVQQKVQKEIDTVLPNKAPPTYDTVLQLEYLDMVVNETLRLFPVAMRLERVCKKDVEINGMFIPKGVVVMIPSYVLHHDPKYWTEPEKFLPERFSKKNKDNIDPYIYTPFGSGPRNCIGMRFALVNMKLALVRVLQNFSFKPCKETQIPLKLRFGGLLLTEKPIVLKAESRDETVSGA
Method in brief: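 Luminescence read-out (relative luminescence units) after 20 min with detection reagent, which stops the reaction. Enzyme, proluciferin substrate and compound preincubated 10 min, RT; NADPH regeneration system then started 1 h reaction. Ketoconazole as positive control.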
% is scaled to controls: 0 for no effect and ±100 for the full control effect; potency is read from the fitted curve at half-maximal effect.

Row | SMILES | activity change, negative = inhibition | Potency
1 | C[C@H](NCCc1ccc(O)cc1)[C@H](O)c1ccc(O)cc1 | -26.9% | 
2 | CN(C)CCOC(c1ccc(Cl)cc1)c1ccccn1 (stereo not given) | -18.6% | 
3 | CC(C)[C@H](N)C(=O)O | -0.829% | 
4 | Cc1ccc(Cn2c(SCc3ccc(C(=O)N4CCCCCC4)cc3)nc3ccncc32)cc1 | 4.01% | 
5 | CCCCCC/C=C\CCCCCCCc1cccc(O)c1C(=O)O | -3.32% | 
6 | Cn1nnc(-c2ccc(-c3ccc(N4C[C@H](CO)OC4=O)cc3F)cn2)n1 | -4.78% | 
7 | FCOC(C(F)(F)F)C(F)(F)F | -11.7% | 
8 | O=C(O)c1ccc(Cc2c(-c3cccc(-c4ccccc4)c3)[nH]n(-c3nc(C(=O)O)cs3)c2=O)cc1 | 0% | 
9 | Nc1ncnc2c1c(-c1ccc(Cl)cc1)nn2-c1cccc(-c2cnnn2Cc2cccc(-c3ccccc3)c2)c1 | -2.15% | 
10 | CCCN(CCc1cccs1)[C@H]1CCc2c(O)cccc2C1 | 0% | 
11 | CCCN(CCN1CCN(c2ccccc2OC)CC1)C1CCc2ncsc2C1 (stereo not given) | 22.7% | 
12 | Cc1ccc(Nc2nc3nonc3nc2Nc2cccc(C(F)(F)F)c2)cc1Cl | -28.6% | 
13 | CC1(C)OC[C@H](NC(=O)Nc2ccc(Br)cc2Br)[C@H](c2ccccc2)O1 | 0% | 
14 | O=C(O)CN(CC(=O)O)Cc1cc2c(-c3ccccc3C(=O)O)c3cc(CN(CC(=O)O)CC(=O)O)c(=O)cc-3oc2cc1O | 0.913% | 
15 | COc1ccccc1NC(=O)Cc1c(C(=O)O)[nH]c2ccc(Cl)cc12 | 16.2% | 
16 | Cc1ccc(C)c(Nc2nc3nonc3nc2Nc2cccc(C)c2C)c1 | 3.21% | 
17 | Cc1ccc(Nc2nnc(-c3ccc([N+](=O)[O-])cc3)o2)cc1Cl | -12.6% | 
18 | Cc1cc(C)cc(NC(=O)CSc2c(C(C)C)cnc3c2c(=O)n(C)c(=O)n3C)c1 | 0% | 
19 | CCC(=C(c1ccc(OCCN2CCCC2)cc1)c1ccc(OCCN2CCCC2)cc1)c1ccccc1 | 0% [at 11.5 µM] | 
20 | CC1(C)[C@H]2C[C@H](C/C=C\CCCC(=O)O)[C@@H](NC(=O)c3csc4ccc(O)cc34)[C@@H]1C2 | 16.7% | 

Row | SMILES | activity change, negative = inhibition | Potency
21 | Cc1ccc(-n2nc3c(N4CCCC(C(=O)NCc5ccccc5C)C4)nnc(C)c3c2C)cc1 (stereo not given) |  | 756 nM (active)
22 | COc1ccc(C#Cc2ccc(C(=O)N3CCC[C@@H](O)C3)c(F)c2)cc1 | -7.99% | 
23 | CC(C)(F)C[C@@H](N[C@@H](c1ccc(-c2ccc(S(C)(=O)=O)cc2)cc1)C(F)(F)F)C(=O)NC1(C#N)CC1 | -25.9% | 
24 | O=C(c1ccc(OC(F)F)c(C#Cc2ccccn2)c1)N1Cc2cccnc2C1 | 0% | 
25 | Cc1noc(=O)c2ccc(NC(=O)C(O)(CC(C)(C)c3cccc4c3OCC4)C(F)(F)F)cc12 (stereo not given) | 0% | 
26 | O=S(=O)(O)Oc1ccc(C(c2ccc(OS(=O)(=O)O)cc2)c2ccccn2)cc1 | -16.8% | 
27 | NC[C@H]1CCC[C@@H](CNC(=O)[C@@H](Cc2c[nH]c3ccccc23)NC(=O)N2CCC3(C=Cc4ccccc43)CC2)C1 | 0% | 
28 | CCc1ccc(OCCn2c(C3CC(=O)N(Cc4ccc(F)cc4)C3)nc3ccccc32)cc1 (stereo not given) | 9.49% | 
29 | COc1ccc(NC(=O)Cn2ccn(-c3ccc(C)c(C)c3)c(=O)c2=O)cc1Cl | -18.1% | 
30 | CCC(=O)O | 3.13% | 
31 | Cc1ccc(-n2c(SCc3cccc(F)c3)nc3[nH]ncc3c2=O)cc1C | 0% | 
32 | Cc1cc(NC(=O)Nc2ccc(F)c(F)c2)n(-c2ccccc2)n1 | -28.5% | 
33 | O=C1CC[C@H](C(=O)O)N1 | -1.48% | 
34 | CC(C)[C@@H]1CC[C@@H](C)C[C@H]1OC(=O)c1ccccc1O | 5.46% | 
35 | C[C@H](O)CN(C)C | -1.74% | 
36 | NCc1c[nH]c(=S)n1C1CCc2c(F)cc(F)cc2C1 (stereo not given) |  | 15100 nM (active)
37 | O=C(Nc1ccc(Br)cc1)c1cc(Br)c(Br)s1 | -13.6% | 
38 | CCOc1ccc(S(=O)(=O)O)c2cccnc12 | -3.15% | 
39 | CCOc1ccc(CNC(=O)Cn2c(=O)c3cccn3c3ccc(F)cc32)cc1 |  | 425 nM (active)
40 | COc1ccc(NC(=O)Cn2cc(C(=O)c3cccs3)c3ccccc32)cc1 | 1.58% | 
